Dicer inh – blocks human Dicer maturation of pre-miR-21 | 47,000 tested, 6% active | cat-ELCCA pre-miR-21 Dicer processing, chemiluminescence; stronger effect = higher value | AID 1347074 | Q9UPY3 | z-score at 25 µM; in the data active = z-score above about 3, passing the limit was not always enough;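 note: plate controls were vehicle for no effect and no enzyme for full effect; higher signal means more uncleaved substrate so more Dicer inhibition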
* marks the source's active call; other numbers are inactive results. The entries come from a sample that favours hits as a whole.

SMILES | Dicer inh
CCOc1ccc(-c2n[nH]c(C)c2-c2ccccc2)c(O)c1 | 5.1*
Cc1ccc(O)c(C2=Nc3ccccc3N=C(c3ccco3)C2)c1 | 4*
Cc1ccc(S(=O)(=O)NC(=O)N2CCCCC2)cc1 | 0.16
CCOC(=O)c1c(C)noc1-c1csc(Nc2c(C)cc(C)cc2C)n1 | 0.39
O=C1CC(Nc2ccccc2)C=C1Nc1ccccc1 (stereo not drawn) | -0.09
CCCOc1ccc(C2c3c(oc4cc(C)c(C)cc4c3=O)C(=O)N2c2nccs2)cc1 (stereo not drawn) | 0.14
N#CCCN(C(=S)Nc1cccc(C(F)(F)F)c1)C1CCCCC1 | -1.1
Cc1ccc(CN2CCN(C3CCCC(C)C3)CC2)cc1 (stereo not drawn) | 2.4
Cc1ccccc1CN1C(=O)C(O)(CC(=O)c2ccccn2)c2cc(Cl)ccc21 (stereo not drawn) | 1.8
Cc1cccc(C(=O)Nc2ccccn2)c1 | -1.2
COc1nc(NCC(C)C)nc(Oc2ccc(=O)n(C)n2)n1 | -0.95
Cc1ccc(C2CC=CCC2[N+](=O)[O-])cc1 (stereo not drawn) | -0.84
C=CCOc1ccc(C2c3c(oc4ccccc4c3=O)C(=O)N2c2nc(C)c(C)s2)cc1 (stereo not drawn) | 0.63
COc1cscc1C(=O)NC1(O)C(=O)c2ccccc2C1=O | -6.4
O=C(CCCOc1ccccc1)NC1CCSC1=O (stereo not drawn) | 0.4
O=C(Nc1cnc2sc3ccccc3n2c1=O)c1ccc(F)cc1 | -0.51
COc1cc2ncnc(NC3CCCCC3)c2cc1OC | -0.29
COc1ccc(C2CC(=O)c3cnc(N4CCc5ccccc5C4)nc3C2)cc1OC (stereo not drawn) | -0.95
CC(C)S(=O)(=O)c1csc(C(=O)N/N=C/c2ccccc2)c1-n1cccc1 | 1.2
O=C1CSC(c2ccc(Cl)c(Cl)c2)N1 (stereo not drawn) | -0.87
COc1ccc(-c2cc(OC(=O)c3ccccc3C)c3c(C)oc(C)c3c(=O)c2)cc1 | 6.7*
Cc1onc(-c2c(Cl)cccc2Cl)c1NC(=O)NC(C)C | 0.43
O=c1c(OS(=O)(=O)c2ccccc2)c(-c2ccccc2)oc2ccccc12 | -0.97
COc1ccccc1OCc1nc(-c2ccc(Cl)cc2)no1 | 0.24
O=C1c2ccccc2C(=O)N1CN1CCN(c2ccc(C(F)(F)F)cn2)CC1 | -0.97
SMILES | Dicer inh
CSC(=Nc1ccc(C)cc1)Nc1ccc(C)cc1 | 0.74
CC1=CC(=O)C(CCCC2=CC(=O)C=CC2=O)=CC1=O | -0.25
O=C(CSC1=NNC(c2ccccn2)S1)c1cccc(F)c1 (stereo not drawn) | 25
CCCCCCOc1ccc(N2C(=O)CC(N3CCSCC3)C2=O)cc1 (stereo not drawn) | -1.3
CN(NS(=O)(=O)c1ccc(Cl)c(Cl)c1)c1cccc(F)c1C#N | 3.6*
CCOC(=O)c1cnn2c(C)cc(-c3ccc(F)cc3)nc12 | -0.57
COc1ccc(C2Oc3c(OC)cccc3C3CC(c4cc(C)ccc4O)=NN32)cc1O (stereo not drawn) | 2.6
S=C(NN=C1CCCC1)NC1CC2CCC1C2 (stereo not drawn) | -0.5
Cn1c(=O)c2c(nc(NCCCO)n2Cc2ccc(Br)cc2)n(C)c1=O | 2.1
O=C(CSc1ncnc2c1sc1nc(N3CCOCC3)c3c(c12)CCCC3)Nc1ccccn1 | -0.27
CNC(=O)c1ccccc1Sc1ccc(Cl)cc1C(=O)O | -0.71
COc1ccc2nc3ccccc3c(N)c2c1 | 4*
CC1CCc2c(sc3nnn(CC(=O)Nc4ccc(Cl)cc4)c(=O)c23)C1 (stereo not drawn) | 3.6*
COC(=O)c1c(NC(=O)c2c(OC)cccc2OC)sc2c1CCC2 | 1.5
Cc1ccc(N2CC(O)=C(c3nc4ccccc4s3)C2=N)cc1 | 0.48
O=C(CS(=O)(=O)c1ccc(Br)cc1)c1ccccc1 | 3.8*
Nc1cc(-c2nc3ccccc3[nH]2)n[nH]c1=O | 1.1
Cc1ccc(N2C(=O)C(c3ccccc3)C(N3CCOCC3)C2=O)cc1 (stereo not drawn) | 3.1*
Cc1cc(Cl)ccc1NC(=S)NNC(=O)c1sc2ccccc2c1Cl | 2.4
O=C(O)C12CC3CC(C1)CC(c1ccc([N+](=O)[O-])cc1)(C3)C2 | -2.1
CCCOC(=O)C1=C(C)NC2=C(C(=O)CC(c3ccc(Cl)cc3)C2)C1c1ccc(O)cc1 (stereo not drawn) | 4.7*
Cc1ccc(-c2nnn(CC(=O)NNC(=O)c3ccco3)n2)cc1 | -0.26
Nc1nc(Nc2ccc(F)cc2)sc1C(=O)c1ccccc1 | 4.2*
COC(=O)c1c(NC(=O)CSc2ncnc3sc(C)c(C)c23)sc2c1CCCC2 | -2.3
COc1ccc(C(=O)/C=C/Oc2ccc(Cl)cc2)cc1 | 4.4*
SMILES | Dicer inh
CCOc1ccc(-c2cc(C(F)(F)F)c(C#N)c(SCCC(=O)O)n2)cc1 | 0.5
CS(=O)(=O)c1ccc2nc(NC(=O)CCCC(=O)O)sc2c1 | 0.15
Cc1ccc(S(=O)(=O)CC(C)N2CCCCC2)c(S(=O)(=O)CC(C)N2CCCCC2)c1 (stereo not drawn) | -0.8
Cc1ccc(C(=O)N(Cc2ccccc2)C(C)C)cc1 | 1.4
Cc1cccc(Oc2ccc(N=Cc3ncc([N+](=O)[O-])n3C)cn2)c1C | 3.8
Cc1ccc(/C(O)=C2/C(=O)C(=O)N(c3ccc(O)cc3)C2c2ccccc2)cc1 (stereo not drawn) | 0.95
